Bioassay records: PubChem, Center for Chemical Genomics, University of Michigan
Compounds with a hit are over-represented: about 0.93% of the library has one in this group of screens.
CDC25B-CDK2 inh: primary biochemical HTRF screen for blockers of M-phase inducer phosphatase 2 binding to CDK2/cyclin A; P30305+P24941; HTRF CDC25B-CDK2/CyclinA binding, anti-His/anti-Flag; active compounds read high; z-score (no concentration beside the values); 0.72% of 94,000 active; AID 1259370, 2018; in the data active = z-score above about 3.2
HIV TAR-Tat: TAR RNA-Tat peptide displacers, HIV-1, primary screen, biochemical, FRET, FAM/TAMRA-labeled Tat | z-score (test concentration not listed) | 0.6% of 100,000 active | HIV-1 TAR RNA, Tat peptide displacement FRET; active compounds read high | AID 1259389, 2018; active = z-score of 3 or more in at least 2 runs
Numbers stand for hits; 0 = inactive; - = no result shown; ! = not active in a repeat.

SMILES | CDC25B-CDK2 inh | HIV TAR-Tat
O=C(c1ccco1)N1c2nc(-c3cccnc3)nn2C2(CCCCC2)[C@@H]2CCCC[C@@H]21 | 0 | 0
O=c1cc(COc2ccc(Cl)cc2)nc2sc(-c3ccco3)nn12 | 0 | 35.7
Cc1ccc(NC(=O)Nc2ccc3snnc3c2)cc1 | 0 | -
N#CC1=C2SCN(Cc3ccccc3)CN2C(=O)CC1c1cccs1 (stereo unspecified) | 5.2 | 0
Cc1cc(O)c2c(c1)C(=O)c1cc(O)cc(O)c1C2=O | 0 | 0
O[C@H]1C=C2CCN3Cc4cc5c(cc4C(C23)[C@@H]1O)OCO5 (stereo partly specified) | - | 19.6
Nc1ncccc1NC(=O)CCC(=O)O | 14.4 | 0
Cc1ccccc1-c1nnc(CN2CCc3ccccc3C2)o1 | 0 | 0
O=c1c2nccnc2nc(SCc2ccc(Cl)cc2)n1Cc1ccc(F)cc1 | - | 0
O=C(O)c1cc(Br)cc(C(=O)O)c1Cl | 0 | 0
CC1CCCCC1NC(=O)C1(C)Cn2c(cc3sccc32)C(=O)N1C1CCCC1 (stereo unspecified) | 0 | 0
Cc1nc2nc(-c3ccccc3)cc(=O)n2[nH]1 | 0 | 0
COc1ccc2nc(NC(=O)Cn3nc(C)n4cccc4c3=O)sc2c1 | 0 | 0
CCn1nc(-c2ccccn2)nc2c(=O)n(C)c(=O)nc1-2 | 0 | 0
O=c1cc(CSc2nc3ccccc3[nH]2)nc2sc(-c3ccco3)nn12 | 0 | 14.9
COC(=O)C1=C(C(=O)OC)SC(=C2C(=S)C(C)(C)Nc3cc(C)c(C)cc32)S1 | 0 | 0
CCC(C)N1C(=O)c2cc3occc3n2CC1(C)C(=O)NC1CCC(C)CC1 (stereo unspecified) | - | 0
Cc1c(C(=O)O)sc2ncnc(Nc3ccc(C(C)C)cc3)c12 | - | 0
O=C(Nc1cccc([N+](=O)[O-])c1)c1ccc2c(c1)C(=O)N(c1cccc3ccccc13)C2=O | 0 | -
CC1CCC(NC(=O)C2(C)Cn3c(cc4occc43)C(=O)N2C2CCCCC2)CC1 (stereo unspecified) | - | 5.4
CC(C)CNc1ncnc2c1cnn2-c1ccc(F)cc1 | - | 0
Oc1ccc2ncccc2c1C(Nc1ccccn1)c1cccc(Cl)c1 (stereo unspecified) | 14.7 | 0
COc1ccc(C2CC(=O)N3CN(Cc4ccco4)CSC3=C2C#N)cc1 (stereo unspecified) | 3.17 | 0
COC(=O)c1cccc2c1NC(c1ccc(Br)cc1)C1CC=CC21 (stereo unspecified) | 0 | 0
C=CC1=C(C(=O)O)N2C(=O)[C@@H](NC(=O)/C(=N\O)c3csc(N)n3)[C@H]2SC1 (stereo in doubt) | - | 0
SMILES | CDC25B-CDK2 inh | HIV TAR-Tat
COc1ccc2cc(C(=O)Nc3ccc(Cl)cc3)sc(=O)c2c1OC | 0 | 6.4
COc1ccc(S(=O)(=O)N2CCCC2c2cccs2)cc1OC (stereo unspecified) | 0 | 0
NNC(=O)c1csc(-c2cccc(-n3cccc3)c2)n1 | 16.9 | -
O=C(Cc1ccc(F)cc1)N1CCC(n2nc(-c3ccccc3)oc2=O)CC1 | 0 | 0
N#Cc1nc(-c2ccc(S(=O)(=O)N3CCc4ccccc4C3)cc2)oc1NCCCn1ccnc1 | 11 | 0
COc1cc(C2CC(=O)N3CN(C)CSC3=C2C#N)ccc1OCc1ccccc1 (stereo unspecified) | 4.1 | 0
CCN(CC)S(=O)(=O)c1cc(-c2ccc(=O)n(C(C)C(=O)c3ccc(C)c(C)c3)n2)ccc1C (stereo unspecified) | 0 | 0
O=C(CCc1nc2sc3c(c2c(=O)[nH]1)CCCCC3)N1CCC(Cc2ccccc2)CC1 | - | 4.3
COc1ccc(-n2nc3ccc(N)cc3n2)cc1Cl | 0 | 16.1
CCOC(=O)c1nc2ccccc2nc1C | - | 0
N#CC(C#N)=Cc1ccc(-c2ccccc2C(F)(F)F)o1 | 0 | -
Nc1ccc(-c2nc3ccc(N)cc3s2)cc1 | 0 | 0
Cc1ccc(CNc2ncnc3c2cnn3-c2ccc(C)cc2)cc1 | - | 0
COc1cccc(C2CC(=O)N3CN(c4ccc(Br)cc4)CSC3=C2C#N)c1OC (stereo unspecified) | 5.9 | 0
CCOc1cc(C2CC(=O)N3CN(c4ccc(F)cc4)CSC3=C2C#N)ccc1O (stereo unspecified) | 0 | 30
CCOC(=O)C1CCN(c2ncnc3sc(C(=O)O)c(C)c23)CC1 | - | 16
N[C@@H](Cc1cnc[nH]1)C(=O)O | 0 | -
O=C1c2c(O)ccc(O)c2C(=O)c2c(NCCNCCO)ccc(NCCNCCO)c21 | 0 | 17
COc1ccc(N2CCN(c3nn4nnnc4c4ccccc34)CC2)cc1 | - | 0
Cc1ccc(S(=O)(=O)Nc2ccc(Cl)c3cccnc23)cc1 | 0 | 0
Cc1ccc2c(c1)-c1onc(C(=O)N(C)c3cc(C)ccc3C)c1CO2 | - | 0
CC(=O)N1c2ccc(S(=O)(=O)NCC3CCC(C(=O)N4CCc5ccccc54)CC3)cc2CC1C (stereo unspecified) | - | 0
CC(C)C[C@@H](C=O)NC(=O)[C@H](CC(C)C)NC(=O)[C@H](CC(C)C)NC(=O)OCc1ccccc1 | - | 3.9!
